Hit rate of the full screen: of about 320,000 compounds, about 2,100 (0.66%) were called active. About 53% were inconclusive and are not listed. The sample holds actives, similar compounds and a random draw of the others, so the mix is not that of the screen. The call rests on the fitted dose curve; in most records, active means well fitted inhibition curve with a large enough effect in the signal ratio, with a control signal flat (not every such curve was filed as active); inconclusive means small, poorly fitted or top-dose-only effect, or effect the other way, or a change in a side signal; inactive means flat fitted curve, though single readings scatter; the % refers to the signal ratio.
Test: qHTS Assay for Lipid Storage Modulators in Drosophila S3 Cells;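 on cell number change: cells counted by Cell Tracker Red CMTPX staining in the red channel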; on lipid storage change, negative = inhibition: on the % scale 0 is the no-effect control and ±100 the full control effect
Settings: BODIPY lipid droplet fluorescence, 18-24 h, cells fed with added oleic acid; cell number change: measured here: cell count max response; series mostly up to 46.1 µM; lipid storage change, negative = inhibition: at the top concentration
How it was run: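 Laser-scanning cytometry quantifies lipid droplet accumulation (500–530 nm total intensity; droplet/cell object ratio) in oleic acid-fed (400 uM added) Drosophila S3 cells treated with a concentration series. 20 uM Triacsin C defined 100% inhibition.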
Potency means the concentration at half of the fitted maximal effect.

Row | Structure (SMILES) | lipid storage change, negative = inhibition | cell number change [%] | outcome | Potency
1 | CCOc1ccc(CCNC(=O)c2nnc(Cc3ccc(F)cc3)o2)cc1OCC | 5.14% (inactive) | -1.72 |  | 
2 | O=C(CSc1nnc(COc2ccccc2)o1)N1CCN(c2ccccc2)CC1 | 2.5% (inactive) | 3.22 |  | 
3 | CC(=O)c1cccc(NC(=O)COC(=O)c2ccc(S(C)(=O)=O)c([N+](=O)[O-])c2)c1 | -16.9% (inactive) | -10.3 |  | 
4 | Nc1ccc(C(=O)N/N=C/c2c[nH]c3ccccc23)cc1 | 9.89% (inactive) | 14.6 |  | 
5 | CCOC(=O)c1c(-c2ccc(F)cc2)csc1NC(=O)C1CCCO1 (stereo not drawn) | -6.46% (inactive) | 2.19 |  | 
6 | CCOC(=O)C(NC(=O)CC)(Nc1ccccc1)C(F)(F)F (stereo not drawn) |  | -9.13 | inactive | 
7 | CCOC(=O)c1c(-n2cccc2)sc2c1CCCC2=O | -18.3% (inactive) | -2.93 |  | 
8 | COc1cc(NC(=O)N[C@H](C(=O)O)C(C)C)cc(OC)c1 |  | -13.1 |  | 5.8 µM (active)
9 | CCc1ccc(Nc2cnn(C34CC5CC(CC(CC(=O)O)(C5)C3)C4)c(=O)c2Cl)cc1 | 7.65% (inactive) | 8.4 |  | 
10 | Cc1onc(-c2ccccc2)c1CNS(=O)(=O)c1cccc(Br)c1 | 8.41% (inactive) | 12 |  | 
11 | COc1ccccc1CNS(=O)(=O)c1ccc2c(c1)CC(C)N2C(=O)C1CCC1 (stereo not drawn) |  | -14.7 |  | 5.17 µM (active)
12 | COc1ccc(NS(=O)(=O)c2ccc(N3CCN(CCO)CC3)c([N+](=O)[O-])c2)cc1 |  | -29.2 |  | 10.3 µM (active)
13 | COCCN(C(=O)c1ccccc1F)c1nc(-c2ccc(OC)cc2)cs1 |  | -17.2 | inactive | 
14 | O=c1[nH]c(/C=C/c2cccc3ccccc23)nc2ccccc12 | -10.1% (inactive) | 1.01 |  | 
15 | N#CC1=C(Nc2ccccc2)SC=C(c2ccc(Cl)c(Cl)c2)N=C1N1CCOCC1 | 6.25% (inactive) | -15.3 |  | 
16 | Cc1ccc(C)c2[nH]c(=O)c(CCNC(=O)c3ccc(S(=O)(=O)N4CCCC4)cc3)cc12 |  | -19 |  | 13 µM (active)
17 | O=C(c1ccc(=O)[nH]c1)N1CCN(S(=O)(=O)c2ccc3ccccc3c2)CC1 | 19.4% (inactive) | -9.74 |  | 
18 | COc1ccc(C(=O)N(CCc2ccccc2)Cc2cccs2)c(OC)c1 |  | -11.1 |  | 13 µM (active)
19 | COc1ccc(C(=O)N/C(=C\c2cn(C)c3ccccc23)C(=O)N2CCOCC2)cc1OC |  | 9.92 |  | 23.1 µM (active)
20 | COc1cc2c(cc1OC)C(c1ccc(C)cc1)NC(=O)C2 (stereo not drawn) |  |  | inactive | 
21 | COc1ccc(Cn2nc(C)cc2C)cc1OC | 29.5% (inactive) |  |  | 
22 | Cc1nc2c(n1O)CCC/C2=N\O | 7.07% (inactive) | -1.11 |  | 
23 | Cc1nn(C)cc1C(C(=O)NC1CCCCC1)N(CCc1ccccc1)C(=O)c1cnccn1 (stereo not drawn) | 26.4% (inactive) | 19.3 |  | 
24 | O=C(Nc1cccc2ccccc12)N1CCN(c2ncccn2)CC1 | 9.88% (inactive) | 15 |  | 

Row | Structure (SMILES) | lipid storage change, negative = inhibition | cell number change [%] | outcome | Potency
25 | CCSc1nnc2nc3[nH]c4c(C)cccc4c3nn12 | 3.26% (inactive) | 0.802 |  | 
26 | CCN1CCN(C(=S)Nc2ccc(C(C)=O)cc2)CC1 |  |  | inactive | 
27 | COc1ccc(C2(C(=O)Nc3ccc(C(=O)N4CCOCC4)cc3)CCOCC2)cc1 | 9.82% (inactive) | 6.9 |  | 
28 | N=c1c(C(=O)NCc2ccccc2)cc2c(=O)n3ccccc3nc2n1CCCN1CCOCC1 | 8.53% (inactive) | -5.03 |  | 
29 | CCc1ccc(CN(C)C(=O)c2cc(COc3cccc4cnccc34)on2)cc1 |  | 14.5 | inactive | 
30 | Cc1ccc(NC(=O)NCc2cccn2C)cc1C |  | 7.96 | inactive | 
31 | O=C(C1=C(O)C(=O)N(c2ncccn2)C1c1ccc(Cl)cc1)c1ccco1 (stereo not drawn) | -11.9% (inactive) | 8.73 |  | 
32 | CCN1CCN(C(=O)c2cc(COc3ccc4ncccc4c3)on2)CC1 | -15.1% (inactive) | -6.54 |  | 
33 | O=C(NCCc1ccc(Cl)cc1)Nc1ccc(F)cc1 | -17.8% (inactive) | -2.02 |  | 
34 | CC1CCN(S(=O)(=O)c2ccc(NC(=O)c3ccco3)cc2)CC1 |  | -3.17 |  | 16.4 µM (active)
35 | COc1ccc(C2=NN(C(=O)CSc3ncccn3)C(c3ccc(C)cc3)C2)cc1 (stereo not drawn) | -17% (inactive) | -13.1 |  | 
36 | COc1ccc(S(=O)(=O)N(C)c2ccc(C(=O)N3CCCC3)cc2)cc1OC |  | -7.14 |  | 0.326 µM (active)
37 | Cc1cc(NC(=O)c2ccc(C)c([N+](=O)[O-])c2)no1 | -0.109% (inactive) | 0.478 |  | 
38 | Cc1ccc(S(=O)(=O)N2CCOCC2)cc1NC(=O)COC(=O)CNC(=O)c1ccccc1 | 0.338% (inactive) | 5.41 |  | 
39 | NS(=O)(=O)c1ccc(N=Nc2c(O)c(C(=O)O)cc3ccccc23)cc1 | -1.28% (inactive) | -8.07 |  | 
40 | O=C(Nc1cccc(C(F)(F)F)c1)c1cncs1 | -24.4% (inactive) |  |  | 
41 | COc1ccc(NC(=O)CN2C(=O)CC(C)S(=O)(=O)c3ccccc32)cc1 (stereo not drawn) |  | 4.2 | inactive | 
42 | COc1ccc(C(=O)Nc2ccc3[nH]c(-c4cccc(OC)c4)cc(=O)c3c2)cc1 | -2.62% (inactive) | 4.73 |  | 
43 | CN=C(Nc1ccc(C(=O)OC)s1)c1ccccc1 | 12.5% (inactive) |  |  | 
44 | COc1cc(C(=O)Nc2cccc(-c3nc4ccccc4o3)c2C)cc(OC)c1OC | 8.65% (inactive) | -6.82 |  | 
45 | COC(=O)c1c(NC(=O)CC2SC(N)=NC2=O)sc2c1CCCC2 (stereo not drawn) |  |  | inactive | 
46 | N#CCCNC(=O)Cn1c(COc2ccc(Cl)cc2)nc2ccccc21 | 15% (inactive) | 6.47 |  | 
47 | S=c1[nH]nc(-c2cc(-c3ccccc3)n[nH]2)n1/N=C/C=C/c1ccccc1 | -0.135% (inactive) | 5.92 |  | 

— PubChem BioAssay AID2685 (National Center for Advancing Translational Sciences (NCATS), 2010)
